Compound activity: PubChem, several laboratories
The list is not random: actives were taken first. Their share in the collection is about 2.7%.
KKLEB tox: reduces viability of KKLEB cystic fibrosis airway cells | KKLEB CF airway cells viability, ATPlite luminescence, overnight; hits give low values; cells stimulated with P. aeruginosa culture filtrate | activity change (cytotoxicity), % at 5 µM | actives 0.36% (n = 360,000) | AID 602141;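 active = corrected activity change at or below -50% at 5 µM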
Shn3 3UTR inh: reduces Shn3 3'UTR luciferase signal in osteoblasts | Clone20 osteoblast Shn3 3'UTR firefly luciferase, 24 h | inhibition, % at 12.5 µM | actives 0.52% (n = 360,000) | AID 588674;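 active = mean inhibition of at least 75% with every replicate also reaching 75%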
HIF-2a inh: inhibitors of HIF-2a. 786-0 RCC cells HIF-2a reporter, luciferase luminescence, overnight. inhibition, % at 18.8 µM. actives 0.72% (n = 360,000);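 active = inhibition of the luminescence signal of 40% or more relative to plate controls, in a single-dose primary screen at 18.75 µM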
CF NFkB block: cystic fibrosis NF-kB activation inhibition | KKLEB NF-kB-GFP reporter, PAF-induced, GFP fluorescence overnight | inhibition, % at 5 µM | actives 0.86% (n = 360,000);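 active = at least 50% inhibition at 5 µM, scaled per plate between neutral and stimulator controls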;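 also: PAF is a Pseudomonas aeruginosa culture filtrate used as stimulus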
Peg3 promoter: reduces Peg3 promoter-driven luciferase expression in HeLa | inhibition, % at 20 µM | actives 1.7% (n = 360,000) | HeLa PEG-Prom luciferase reporter, luminescence, overnight;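 active = inhibition of at least 50% at 20 µM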
MITF TRPM1 inh: inhibitors of MITF-driven TRPM1 promoter in melanoma cells | AID 488899 | inhibition, % at 12.5 µM | actives 0.83% (n = 330,000) | SK-MEL-5 TRPM1 promoter luciferase, 24 h;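 active = mean inhibition across replicates of 60% or more, whatever share of single replicates reaches that level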
Mdm2-MdmX confirm: Mdm2/MdmX (human) interaction inhibition, confirmed. SaOS-2 split-luciferase Mdm2/MdmX complementation, luminescence. shares compounds with HIF-2a inh. actives 99% (n = 740). AID 504601. inhibition, % at 8 µM;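 active = mean inhibition of the luminescence signal across two replicates at or above 26 percent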
Target sequence (O15151 whole entry, looked up): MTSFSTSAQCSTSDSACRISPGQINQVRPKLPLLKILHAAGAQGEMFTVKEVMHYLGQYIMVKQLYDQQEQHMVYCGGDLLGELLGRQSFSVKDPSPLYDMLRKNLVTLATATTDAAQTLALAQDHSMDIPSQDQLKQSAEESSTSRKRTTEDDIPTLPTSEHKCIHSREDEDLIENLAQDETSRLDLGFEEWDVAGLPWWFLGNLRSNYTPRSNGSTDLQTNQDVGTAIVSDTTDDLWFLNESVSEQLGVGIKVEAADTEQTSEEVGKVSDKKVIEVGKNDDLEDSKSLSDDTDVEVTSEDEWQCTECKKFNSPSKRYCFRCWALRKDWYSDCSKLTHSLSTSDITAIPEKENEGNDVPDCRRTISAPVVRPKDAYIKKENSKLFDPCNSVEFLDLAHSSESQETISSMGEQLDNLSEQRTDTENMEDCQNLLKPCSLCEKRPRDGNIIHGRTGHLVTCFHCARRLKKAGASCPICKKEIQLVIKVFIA
Target sequence (Q00987 whole entry, looked up): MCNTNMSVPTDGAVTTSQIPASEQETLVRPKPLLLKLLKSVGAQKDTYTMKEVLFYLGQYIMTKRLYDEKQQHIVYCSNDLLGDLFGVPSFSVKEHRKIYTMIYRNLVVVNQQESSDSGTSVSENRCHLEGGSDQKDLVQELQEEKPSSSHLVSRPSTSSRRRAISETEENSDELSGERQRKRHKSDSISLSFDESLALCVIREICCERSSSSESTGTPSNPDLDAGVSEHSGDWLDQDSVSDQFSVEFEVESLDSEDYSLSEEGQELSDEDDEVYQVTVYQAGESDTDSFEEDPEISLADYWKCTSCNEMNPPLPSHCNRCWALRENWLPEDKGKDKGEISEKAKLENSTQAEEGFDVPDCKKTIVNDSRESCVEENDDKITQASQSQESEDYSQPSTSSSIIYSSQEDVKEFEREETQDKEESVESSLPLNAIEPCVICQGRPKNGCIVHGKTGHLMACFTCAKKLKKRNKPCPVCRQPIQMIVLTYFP
HIF-2a conf: confirmation of HIF-2a inhibitors. shares compounds with HIF-2a inh. 786-0 RCC cells, HIF-2a luciferase reporter luminescence, overnight. inhibition, % at 18.8 µM. actives 56% (n = 1,800);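 active = mean inhibition across four replicates of at least 40 percent at the single tested concentration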
HIF-1a cs: counter-screen for HIF-2a inhibitors: HIF-1a inhibition in MiaPaCa-2 cells; MiaPaCa-2 HIF-1a luciferase reporter, desferoxamine, overnight; shares compounds with HIF-2a inh; actives 72% (n = 1,800); inhibition, % at 18.8 µM;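 active = mean inhibition of the reporter signal across four replicates at the single tested dose of 50% or more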
Each line names hits and unclear results; the compound was inactive in the other large screens (follow-up assays come after a bar, where shown).

O=C1C=C(NCc2ccc(Cl)c(Cl)c2)CC1	none
O=C(Nn1cnnc1)c1ccc(Cl)c(Cl)c1	none
COc1ccc([N+](=O)[O-])cc1N(CC(=O)NCCSc1ccc(C)cc1)S(C)(=O)=O	none
COc1ccc(-c2cc3nc(C)c(CCC(=O)NCc4ccc(F)cc4)c(C)n3n2)c(OC)c1	none
O=C(Cn1nnc(-c2ccc(F)cc2)n1)NC(=O)NC1CCCCC1	none (no result: MITF TRPM1 inh)
O=C1CCCCC(=O)[C@H](O)C[C@H](c2ccccc2)O1	none (no result: KKLEB tox, Shn3 3UTR inh, CF NFkB block, Peg3 promoter, MITF TRPM1 inh)
CCN(CC)C(=S)SCC(=O)Nc1ncc2c(n1)CCCC2=O	none
CC(c1nccs1)N(C)C(=O)CCc1nnc(-c2ccc(-c3ccccc3)cc2)o1 (centres undefined)	none
Cc1ccc(C(=O)OCC(=O)N(CC(C)C)c2c(N)n(Cc3ccccc3)c(=O)[nH]c2=O)s1	none
COc1ccc(/C=C/C(=O)c2ccc([N+](=O)[O-])o2)cc1OC	none (no result: KKLEB tox, Shn3 3UTR inh, HIF-2a inh, CF NFkB block, Peg3 promoter, MITF TRPM1 inh) | Mdm2-MdmX confirm 99
CCOc1ccccc1CN1CCNC(=O)C1CC(=O)NCc1ccccn1 (centres undefined)	none
CCCn1c(Nc2nc3ccccc3n2C)nc2ccccc21	HIF-2a inh 91.3, Peg3 promoter 89.6 | Mdm2-MdmX confirm 103.2 | HIF-2a conf 57.7 | HIF-1a cs 105.3
CCn1c(C)nc2cc(-c3nc4n(n3)Cc3ccccc3-4)ccc21	KKLEB tox -88, Shn3 3UTR inh 97, HIF-2a inh 91, Peg3 promoter 114, MITF TRPM1 inh 98 | Mdm2-MdmX confirm 100
O=C(OCn1ncc(Cl)c(Cl)c1=O)c1ccc(F)cc1	none (no result: KKLEB tox, Shn3 3UTR inh, HIF-2a inh, CF NFkB block, Peg3 promoter, MITF TRPM1 inh) | Mdm2-MdmX confirm 103.5
COc1cccc(C(C[N+](=O)[O-])c2c(C)[nH]n(-c3ccccc3)c2=O)c1 (centres undefined)	none
COC(=O)C12OCC34C(CC5C(C)=C(O)C(=O)CC5(C)C3C(O)C1O)OC(=O)C(OC(=O)C=C(C)C)C24 (centres undefined)	Shn3 3UTR inh 99, HIF-2a inh 68, CF NFkB block 94, Peg3 promoter 100, MITF TRPM1 inh 72 | HIF-2a conf 60 | HIF-1a cs 105
CC(C)(C)OC(=O)N1Cc2ccccc2C[C@H]1C(=O)NCC(=O)Nc1ccc2c(c1)OCCO2	HIF-2a inh 47 | HIF-2a conf 58 | HIF-1a cs 81
Cc1c(CCC(=O)NCCCn2ccnc2)c(=O)oc2c(C)c3oc4c(c3cc12)CCCC4	HIF-2a inh 47 | HIF-2a conf 63 | HIF-1a cs 59
O=[N+]([O-])c1c(Nc2ccccc2O)cc(Cl)c2nonc12	Shn3 3UTR inh 96.6, HIF-2a inh 94.8, CF NFkB block 80.3, Peg3 promoter 100.1, MITF TRPM1 inh 105.9 | Mdm2-MdmX confirm 102.7 | HIF-2a conf 98.3 | HIF-1a cs 98.6
Cc1sc2nc(CSC(C)C(=O)Nc3ccc(Cl)cn3)[nH]c(=O)c2c1C (centres undefined)	none (no result: MITF TRPM1 inh)
CC(=O)Nc1ccc(Nc2nc(C)c([N+](=O)[O-])c(N(C)c3ccccc3)n2)cc1	HIF-2a inh 80.6 | HIF-2a conf 91.8 | HIF-1a cs 93.5
ClC(Cl)(c1nnnn1-c1ccccc1)c1nnnn1-c1ccccc1	HIF-2a inh 52 | HIF-2a conf inactive | HIF-1a cs inactive
Clc1ccc(-n2ncc3c(N4CCCCCC4)ncnc32)cc1	KKLEB tox -52, HIF-2a inh 66, MITF TRPM1 inh 71 | HIF-2a conf 84 | HIF-1a cs 102
CC(C)=NOc1cc(NC(=O)CCl)cc([N+](=O)[O-])c1	KKLEB tox -57, HIF-2a inh 44, CF NFkB block 79, Peg3 promoter 110, MITF TRPM1 inh 87 | Mdm2-MdmX confirm 103 | HIF-2a conf 66 | HIF-1a cs 106
CCOC(=O)/C(=C/c1ccc(OC(F)F)cc1)C1=Nn2c(nnc2-c2ccc(Cl)cc2)SC1	KKLEB tox -104.1, Shn3 3UTR inh 94.6, HIF-2a inh 87.7, CF NFkB block 92.3, Peg3 promoter 106.3, MITF TRPM1 inh 94.9 | HIF-2a conf 43.1 | HIF-1a cs 105.3
CN1C[C@@H]2[C@@H]3C(=O)N(Cc4ccccc4)C(=O)[C@@H]3[C@](Cc3ccccc3)(C1=O)N2C(=O)c1ccc(C(C)(C)C)cc1	none
O=C(O)c1ccc(Cl)c(S(=O)(=O)N2CCCC2)c1	HIF-2a inh 41.4 | HIF-2a conf inactive | HIF-1a cs inactive
CCc1nc(Nc2ccncc2)c2oc3ccccc3c2n1	HIF-2a inh 47.4 | HIF-2a conf inactive | HIF-1a cs 81.9
CC(C)(C)n1nc(-c2ccc(Cl)cc2)c2c(N)ncnc21	HIF-2a inh 62.7, Peg3 promoter 69.3 | HIF-2a conf 43.4 | HIF-1a cs 80.0
CC(C)(C)c1ccc(C(=O)NCCCN2CCN(CCCNC(=O)c3ccc(C(C)(C)C)cc3)CC2)cc1	KKLEB tox -71, HIF-2a inh 73, Peg3 promoter 109, MITF TRPM1 inh 90 | Mdm2-MdmX confirm 102
CC1=CC(C)(C)Nc2ccc(OC(=O)c3ccco3)cc21	HIF-2a inh 81 | HIF-2a conf 83 | HIF-1a cs 92
CCCCC(NC(=O)Cc1c(C)c2cc3c4c(oc3c(C)c2oc1=O)CCCC4)C(=O)O (centres undefined)	none
Cc1c(C(=O)N2CCN(c3ccc([N+](=O)[O-])cc3)CC2)oc2ccccc12	none
O=C1c2cccc3cccc(c23)C(=O)N1c1nccs1	none
CC1=CC(C)(C)Nc2ccc(OC(=O)C(C)N3C(=O)c4ccccc4C3=O)cc21 (centres undefined)	HIF-2a inh 78 | HIF-2a conf 90 | HIF-1a cs 94
Cn1c(=O)n(CCCOc2ccc(Br)cc2)c2ccccc21	none
CC12CCC(=O)N1C(C(=O)Nc1nnc(SCc3ccc(F)cc3)s1)CS2 (centres undefined)	none
O=C(N/N=C/c1c(O)ccc2ccccc12)c1ccc(Br)o1	none | Mdm2-MdmX confirm 90
CCNC(=O)NC(=O)C(C)OC(=O)CCCSc1nc2ccccc2s1 (centres undefined)	HIF-2a inh 68.4 | HIF-2a conf 86.2 | HIF-1a cs 68.4
